Sampled rows, rich in hits. Any-hit rate of the full collection: about 4%.
KKLEB tox – CF airway cell cytotoxicity counter-screen; KKLEB CF airway cells viability, ATPlite luminescence, overnight; active compounds read low; cells stimulated with P. aeruginosa culture filtrate; activity change (cytotoxicity), % at 5 µM; actives 0.36% (n = 360,000);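 active = corrected activity change at or below -50% at 5 µM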
Peg3 promoter – inhibitors of Peg3 promoter; HeLa PEG-Prom luciferase reporter, luminescence, overnight; inhibition, % at 20 µM; actives 1.7% (n = 360,000);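 active = inhibition of at least 50% at 20 µM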
TWEAK-Fn14 inh – TWEAK-Fn14 signaling inhibition. TWEAK-stimulated Fn14 reporter cells, luciferase luminescence, 8 h. inhibition, % at 10 µM. actives 2% (n = 360,000). AID 1159606; in the data active = inhibition above about 50%
TROY signal inh – TROY signaling inhibition; actives 0.98% (n = 360,000); inhibition, % at 10 µM; AID 1347056; Q293 LMP1-TROYcd NF-kB luciferase reporter, 4 h;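 active = compounds whose plate-normalised and pattern-corrected inhibition of the luciferase reporter signal at the single screening dose is 50% or more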
CF NFkB inh – inhibitors of cystic fibrosis induced NF-kB; KKLEB NF-kB-GFP reporter, PAF-induced, GFP fluorescence overnight; inhibition, % at 5 µM; actives 0.86% (n = 360,000);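 active = at least 50% inhibition at 5 µM, scaled per plate between neutral and stimulator controls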;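 also: PAF is a Pseudomonas aeruginosa culture filtrate used as stimulus; plate controls were PAF-stimulated DMSO wells for no effect and unstimulated DMSO wells for full effect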
HIF-2a block – inhibitors of HIF-2a | 786-0 RCC cells HIF-2a reporter, luciferase luminescence, overnight | inhibition, % at 18.8 µM | actives 0.72% (n = 360,000) | AID 624352;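 active = inhibition of the luminescence signal of 40% or more relative to plate controls, in a single-dose primary screen at 18.75 µM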
* marks the source's active call; other numbers are inactive results; . = not tested or not shown.

SMILES | KKLEB tox | Peg3 promoter | TWEAK-Fn14 inh | TROY signal inh | CF NFkB inh | HIF-2a block
Cc1ccc(N(C)S(=O)(=O)c2cccc(C(=O)NC3CC(C)(C)NC(C)(C)C3)c2)cc1 | 3 | -8 | 11 | -9 | 3 | 22
CCOC(=O)[C@]12CCC=C1N(Cc1ccco1)C(=O)[C@H](CC(=O)N1CCCCC1)C2 | . | . | 1 | 8 | . | 7
O=C(Nc1nnc(S(=O)(=O)N2CCN(c3ccc(F)cc3)CC2)s1)c1ccco1 | -4 | -50 | 4 | -44 | 1 | -77
O=C(CCNS(=O)(=O)c1ccccc1)N1CCN(C(c2ccccc2)c2ccccc2)CC1 | 13 | 42 | 8 | 11 | 14 | 24
CCc1nc2ccc(C(=O)N3CCCCC3)cn2c1N(C)CCCc1ccccc1 | -12 | -1 | -6 | -3 | 12 | 18
CC(C)CCC(O)(c1ccccc1)C(CN1CCOCC1)c1ccccc1 (centres undefined) | -5 | 22 | 13 | 14 | 2 | 15
Cc1ccccc1NC(=O)CN1CCN(C(=O)c2ccco2)CC1 | -2 | 53* | 13 | -17 | -14 | -3
COC(=O)c1sc(NC(=S)NNC(=O)c2c(Br)c(C)nn2C)c(C(=O)OC)c1C | -6 | 25 | 11 | 26 | -19 | -32
O=C(c1ccc2c(=O)n(Cc3ccc(Cl)cc3)c(=S)[nH]c2c1)N1CCOCC1 | -1 | 44 | 75* | 44 | -6 | 38
CC1(C(=O)Nc2ccc3[nH]ncc3c2)CCN1C(=O)CCc1ccccc1 (centres undefined) | 11 | 3 | -6 | -11 | 0 | 8
NC(=O)C1CCN(C(=O)C2CC(=O)N(Cc3ccccc3)C2)CC1 (centres undefined) | 3 | -1 | 2 | 3 | 8 | 6
Cc1nn(-c2ccccc2)c(C)c1-c1nnc(-c2c(C)nn(-c3ccccc3)c2C)o1 | -20 | 14 | 33 | 50* | 34 | -6
CCCCN1C(=O)C(CC(=O)NCc2cccc3ccccc23)CC(C(=O)N(C)C)=C1C (centres undefined) | 6 | -6 | -15 | 5 | -9 | 6
CN(C)c1ccc(C(=O)n2nnc3ccccc32)cc1 | -36 | -20 | 94* | 7 | 69* | -42
O=C(CSc1nnnn1-c1ccccc1Cl)Nc1ccc2c(c1)OCCO2 | -11 | 2 | 76* | 54* | 5 | -30
NC(=O)c1c(NC(=O)c2ccc([N+](=O)[O-])o2)sc2c1CCCC2 | -64* | 99* | 13 | -6 | 107* | 7
O=C(CC(SCCO)c1ccc([N+](=O)[O-])cc1)c1ccco1 (centres undefined) | -16 | 72* | 0 | -9 | 42 | -10
O=C(CSc1nccn(-c2ccc3c(c2)OCCO3)c1=O)Nc1ccccc1 | 10 | -104 | 62* | 66* | -13 | -87
COc1cccc(NC(=O)CN(C)C(=O)c2cc(-c3cccc(Br)c3)nc3ccccc23)c1 | -7 | 71* | 47 | 39 | -25 | -9
CC1(c2nnnn2-c2ccc3c(c2)OCCO3)CCC(=O)N1CC1CCCCC1 (centres undefined) | . | . | -29 | -6 | . | -106
COc1cccc(/C=N/NC(=O)CC2C(=O)NN=C2C)c1OC (centres undefined) | -1 | -9 | 10 | -27 | 15 | 11
